Data taken from article PMC5540273 (PLoS ONE, 2017).

Assays:
Conditions in all cases: concentration: 1 μM,replicates: in singlicate; n = 1
SNARK = system: T1, SNARK
T1 construct: gene NUAK2

SNRK = system: SNRK
SRC = system: SRC
SRMS = system: SRMS
SRPK1 = system: SRPK1
SRPK2 = system: SRPK2
SRPK3 = system: SRPK3
STK16 = system: STK16
STK33 = system: STK33
STK35 = system: STK35
STK36 = system: STK36
STK39 = system: STK39
SYK = system: SYK
SgK110 = system: SgK110
TAK1 = system: T2, TAK1
T2 construct: gene MAP3K7

TAOK1 = system: TAOK1
TAOK2 = system: TAOK2
TAOK3 = system: TAOK3
TBK1 = system: TBK1
TEC = system: TEC
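Note: KINOMEscan kinase panel screen.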

| SMILES | %Inh (SNARK) [%] | %Inh (SNRK) [%] | %Inh (SRC) [%] | %Inh (SRMS) [%] | %Inh (SRPK1) [%] | %Inh (SRPK2) [%] | %Inh (SRPK3) [%] | %Inh (STK16) [%] | %Inh (STK33) [%] | %Inh (STK35) [%] | %Inh (STK36) [%] | %Inh (STK39) [%] | %Inh (SYK) [%] | %Inh (SgK110) [%] | %Inh (TAK1) [%] | %Inh (TAOK1) [%] | %Inh (TAOK2) [%] | %Inh (TAOK3) [%] | %Inh (TBK1) [%] | %Inh (TEC) [%] |
| --- | --- | --- | --- | --- | --- | --- | --- | --- | --- | --- | --- | --- | --- | --- | --- | --- | --- | --- | --- | --- |
| CN1CCN(CCNc2nc3cc(Oc4ccc(NC(=O)Nc5cc(C(F)(F)F)ccc5F)cc4)ccc3[nH]2)CC1.Cl.Cl [GW768504] | 0 | 0 | 0 | 18 | 9 | 0 | 10 | 0 | 0 | 0 | 13 | 0 | 16 | 57 | 0 | 0 | 38 | 0 | 28 | 0 |
| CCNCC(Cc1ccccc1)NC(=O)c1cc(Br)c(-c2ccnc3[nH]ccc23)s1.Cl.Cl (centres unmarked) [GSK1383280] | 93.1 | 0 | 14 | 0 | 56 | 0 | 0 | 51 | 95.9 | 0 | 0 | 0 | 0 | 79 | 19 | 54 | 0 | 15 | 26 | 0 |
| C[C@@H]1CNc2c(sc3ccc4nc(-c5ccc(O)cc5)ccc4c23)C(=O)N1 | 85 | 2 | 0 | 0 | 0 | 0 | 24 | 30 | 78 | 9 | 5 | 6 | 0 | 0 | 44 | 86 | 0 | 0 | 8 | 5 |
| c1ccc(Oc2ccc(Nc3ccnc4ccc(-c5ccccn5)cc34)cc2)cc1 [GW407034] | 0 | 0 | 17 | 94.9 | 0 | 0 | 17 | 0 | 0 | 31 | 0 | 15 | 1 | 27 | 0 | 0 | 24 | 0 | 18 | 78 |
| O=C1NCCc2[nH]c(-c3ccncc3)cc21 | 87 | 12 | 6 | 0 | 0 | 0 | 4 | 33 | – | 68 | 6 | 23 | 11 | 0 | 23 | 96.9 | 16 | 41 | 20 | 0 |
| Cn1ccc2ncnc(Oc3ccc(NC(=O)Nc4cc(C(C)(C)C)on4)c(Cl)c3)c21 | 0 | 13 | 44 | 0 | 80 | 0 | 0 | 2 | 64 | 30 | 0 | 23 | 0 | 27 | 81 | 0 | 0 | 0 | 28 | 9 |
| COC(=O)c1cccc(NC(=O)NC2CCN(c3ccnc(NCc4ccc(F)cc4)n3)CC2)c1 [GSK1379860] | 0 | 0 | 0 | 0 | 61 | 0 | 0 | 0 | 0 | 0 | 0 | 0 | 25 | 0 | 0 | 0 | 0 | 0 | 0 | 15 |
| Cc1cccc(-c2nc(Nc3ccncc3)c3sccc3n2)n1 [GW869641] | 29 | 25 | 12 | 21 | 7 | 0 | 24 | 16 | 27 | 1 | 24 | 0 | 20 | 15 | 44 | 45 | 7 | 38 | 31 | 0 |
| NC(=O)Nc1sc(-c2ccc(F)cc2)cc1C(N)=O [GW789449] | 75 | 6 | 55 | 18 | 81 | 35 | 90.6 | 26 | 0 | 0 | 0 | 0 | 32 | 0 | 75 | 61 | 41 | 3 | 41 | 1 |
| O=C(Nc1ccccc1)c1cccc(Oc2ccc3nccn3n2)c1 | 0 | 0 | 0 | 0 | 2 | 0 | 0 | 0 | 12 | 0 | 5 | 3 | 14 | 6 | 11 | 5 | 0 | 0 | 0 | 0 |
| O=C(Nc1ccc(Oc2ccc3nc(NC(=O)C4CC4)cn3n2)c(F)c1)c1cccn(-c2ccccc2)c1=O | 0 | 3 | 10 | 0 | 14 | 16 | 24 | 0 | 23 | 0 | 1 | 0 | 30 | 0 | 0 | 0 | 0 | 0 | 54 | 44 |
| Cn1ccc2ncnc(Oc3ccc(NC(=O)Nc4cccc(C(F)(F)F)c4)c(F)c3)c21 | 0 | 0 | 2 | 0 | 23 | 49 | 23 | 0 | 64 | 4 | 0 | 3 | 43 | 0 | 31 | 0 | 38 | 0 | 51 | 5 |
| CCN1CCN(CCCC(=O)Nc2n[nH]c3nc(-c4ccc(O)cc4)c(Br)cc23)CC1 [SB-731579] | 0 | 0 | 0 | 0 | 0 | 0 | 13 | 2 | 0 | 0 | 0 | 0 | 0 | 0 | 11 | 53 | 65 | 66 | 0 | 0 |
| Cn1ccc2ncnc(Oc3ccc(NC(=O)Nc4cnn(C(C)(C)C)c4)c(Cl)c3)c21 | 10 | 0 | 82 | 0 | 74 | 11 | 0 | 16 | 7 | 0 | 7 | 0 | 0 | 38 | 85 | 0 | 15 | 0 | 10 | 0 |
| CNC(=O)c1ccccc1Nc1nc(Nc2cccc(CS(C)(=O)=O)c2)ncc1C.O=CO [GSK1520489] | 99 | 0 | 100 | 95.1 | 95.4 | 24 | 75 | 99.3 | 93.2 | 34 | 65 | 15 | 70 | 100 | 96 | 72 | 15 | 52 | 44 | 99.9 |
| CC(=O)Nc1nc2cnc(Nc3cc(NC(=O)c4cccc(CC(C)(C)C#N)c4)ccc3C)nc2s1 | 0 | 17 | 56 | 0 | 46 | 0 | 9 | 25 | 0 | 0 | 8 | 22 | 0 | 0 | 41 | 0 | 0 | 0 | 12 | 7 |
| Cc1n[nH]c2cc(Nc3ccnc(Nc4cccc(CN5CCOCC5)c4)n3)ccc12 [GW682569] | 25 | 0 | 77 | 0 | 92.2 | 13 | 65 | 90.8 | 0 | 0 | 9 | 16 | 34 | 0 | 57 | 0 | 0 | 0 | 63 | 0 |

| SMILES | %Inh (SNARK) [%] | %Inh (SNRK) [%] | %Inh (SRC) [%] | %Inh (SRMS) [%] | %Inh (SRPK1) [%] | %Inh (SRPK2) [%] | %Inh (SRPK3) [%] | %Inh (STK16) [%] | %Inh (STK33) [%] | %Inh (STK35) [%] | %Inh (STK36) [%] | %Inh (STK39) [%] | %Inh (SYK) [%] | %Inh (SgK110) [%] | %Inh (TAK1) [%] | %Inh (TAOK1) [%] | %Inh (TAOK2) [%] | %Inh (TAOK3) [%] | %Inh (TBK1) [%] | %Inh (TEC) [%] |
| --- | --- | --- | --- | --- | --- | --- | --- | --- | --- | --- | --- | --- | --- | --- | --- | --- | --- | --- | --- | --- |
| Cc1ccc2c(-c3ccnc(Nc4ccc(C(F)(F)F)cc4)n3)cnn2n1 [GW819776] | 0 | 0 | 0 | 28 | 14 | 0 | 26 | 48 | 52 | 0 | 9 | 6 | 42 | 20 | 2 | 1 | 23 | 0 | 48 | 9 |
| C[C@@H](Oc1cc(-n2cnc3cc(-c4ccncc4)ccc32)sc1C(N)=O)c1ccccc1Cl [GSK479719] | 95.4 | 3 | 26 | 0 | 89 | 0 | 64 | 46 | 1 | 0 | 0 | 6 | 52 | 0 | 0 | 0 | 0 | 0 | 0 | 7 |
| C[C@@H]1CCN(C(=O)N2CCCC2)C[C@@H]1N(C)c1ncnc2[nH]ccc12 | 61 | 18 | 0 | 0 | 8 | 3 | 14 | 0 | 0 | 0 | 7 | 0 | 21 | 73 | 43 | 0 | 0 | 0 | 64 | 0 |
| Cl.c1ccc(Oc2ccc(Nc3ccnc4cc(-c5ccc(CN6CCNCC6)o5)ccc34)cc2)nc1 [GW567142] | 14 | 0 | 34 | 89 | 0 | 7 | 0 | 0 | 24 | 57 | 0 | 1 | 0 | 0 | 3 | 0 | 0 | 0 | 25 | 26 |
| CC(C)S(=O)(=O)N1CCN(Cc2ccc3c(c2)nc(NC(=O)c2ccsc2)n3C[C@H](O)c2ccccc2)CC1 [GW635815] | 23 | 0 | 96.3 | 1 | 0 | 0 | 0 | 83 | 60 | 0 | 0 | 10 | 78 | 0 | 79 | 0 | 0 | 0 | 50 | 0 |
| COc1cc2nccc(Nc3ccc(Oc4ccccc4)cc3)c2cc1OC.Cl [GI261656] | 0 | 0 | 47 | 99.9 | 31 | 21 | 0 | 0 | 0 | 24 | 0 | 1 | 0 | 0 | 0 | 0 | 0 | 0 | 13 | 92.8 |
| CC(C(=O)NC1CCN(c2ccnc(Nc3ccc(F)cc3)n2)C1)c1ccc(Cl)cc1 (centres unmarked) [GSK1379713] | 0 | 0 | 0 | 0 | 20 | 0 | 18 | 0 | 5 | 0 | 0 | 0 | 30 | 13 | 0 | 0 | 0 | 0 | 0 | 0 |
| CN(c1ccc2c(c1)nc(NCc1ccc(F)cc1)n2C)c1ccnc(Nc2ccc(CS(C)(=O)=O)cc2)n1.Cl [GW813244] | 0 | 0 | 64 | 56 | 41 | 0 | 67 | 46 | 0 | 15 | 7 | 0 | 73 | 8 | 19 | 0 | 61 | 3 | 54 | 25 |
| COc1ccc(Nc2nccc(N3CCC(NC(=O)c4cccc(C#N)c4)C3)n2)cc1 (centres unmarked) [GSK1379730] | 0 | 0 | 19 | 0 | 36 | 0 | 0 | 2 | 10 | 0 | 0 | 0 | 19 | 0 | 0 | 0 | 0 | 0 | 0 | 0 |
| COc1cccc(OC)c1C(=O)Nc1cccc(-c2nn3ccccc3c2-c2ccnc(Nc3cccc(F)c3)n2)c1 [GSK361065] | 91.2 | 0 | 21 | 0 | 28 | 0 | 4 | 29 | 26 | 0 | 92 | 11 | 3 | 16 | 16 | 62 | 15 | 60 | 61 | 26 |
| Cn1cc(-c2cccc3c(N)c(C(N)=O)nnc23)cn1 | 9 | 11 | 0 | 24 | 45 | 11 | 39 | 11 | 27 | 8 | 6 | 29 | 11 | 0 | 21 | 25 | 29 | 12 | 31 | 0 |
| O=c1[nH]cc(-c2ccc(O)cc2)c2sc(-c3ccncc3)cc12 [GSK1033723] | 8 | 0 | 0 | 0 | 21 | 5 | 0 | 22 | 0 | 0 | 26 | 6 | 26 | 0 | 11 | 14 | 0 | 0 | 19 | 0 |
| O=C(Nc1n[nH]c2cc(-c3ccco3)ccc12)C1CC1 [SB-737447] | 11 | 9 | 0 | 3 | 62 | 0 | 66 | 49 | 0 | 0 | 0 | 5 | 19 | 0 | 11 | 65 | 5 | 12 | 25 | 2 |
| CCn1c(-c2nonc2N)nc2cncc(CNC3CCNCC3)c21.Cl [SB-747651] | 13 | 0 | 0 | 0 | 23 | 0 | 0 | 15 | 0 | 0 | 0 | 24 | 21 | 2 | 0 | 0 | 1 | 0 | 7 | 2 |
| COc1cc2ncn(-c3cc(OCC4CCCCC4)c(C(N)=O)s3)c2cc1OC [GSK204559] | 15 | 0 | 21 | 0 | 84 | 0 | 31 | 4 | 12 | 30 | 0 | 7 | 35 | 0 | 96.5 | 0 | 0 | 0 | 26 | 13 |
| COC(=O)Nc1nc2cc(Oc3ccc(NC(=O)Nc4cc(C(F)(F)F)ccc4Cl)cc3)ccc2[nH]1.Cl [GW697465] | 0 | 0 | 1 | 0 | 41 | 32 | 3 | 0 | 57 | 0 | 0 | 13 | 24 | 0 | 62 | 0 | 0 | 0 | 0 | 15 |
